# Hits are enriched below; roughly 3.8% of the tested compounds scored in any of these assays.
# Shn3 3UTR inh: inhibitors of Schnurri-3 3'UTR reporter in osteoblasts | Clone20 osteoblast Shn3 3'UTR firefly luciferase, 24 h | inhibition, % at 12.5 µM | AID 588674 | hit rate 0.52% among 360,000;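 active means mean inhibition of at least 75% with every replicate also reaching 75%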;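 further: 0% = median of neutral control wells and 100% = pilot-screen positive control compound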
# Mdm2-MdmX inh: human Mdm2/MdmX binding inhibition. SaOS-2 split-luciferase Mdm2/MdmX complementation, luminescence. inhibition, % at 8 µM. hit rate 3% among 330,000;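 active means inhibition of at least 50% at 8 µM in the primary screen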
# 697 NFkB inh: lowers PMA/ionomycin-induced NF-kB signal in 697 B cells | AID 435022 | hit rate 0.33% among 330,000 | inhibition, % at 4 µM | 697 B-cell NF-kB luciferase reporter, 16 h; in the data active means inhibition above about 35%
# Gli-Sufu block: Gli-Sufu pathway antagonism; hit rate 0.74% among 340,000; Sufu-KO-LIGHT fibroblasts, Gli luciferase reporter luminescence; inhibition, % at 5 µM;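 active means inhibition above about 55%, limit read from the data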;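 further: 0% = DMSO-treated cells and 100% = wells with medium but no cells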
# Jurkat NFkB inh: inhibitors of the PMA/ionomycin-induced NF-kB reporter in Jurkat cells | PMA/ionomycin-induced NF-kB luciferase reporter, luminescence | inhibition, % at 4 µM | hit rate 0.53% among 330,000; in the data active means inhibition above about 50%
# Mdm2 MdmX conf: human Mdm2/MdmX binding inhibition, confirmed; AID 489028; luminescent assay; shares compounds with Mdm2-MdmX inh; inhibition, % at 8 µM; hit rate 55% among 10,000; in the data active means inhibition above about 40%
# FLuc counter: full-length luciferase inhibition in Mdm2/MdmX counter-screen; shares compounds with Mdm2-MdmX inh; SaOS-2 full-length luciferase counterscreen, luminescence; inhibition, % at 8 µM; hit rate 77% among 6,200; AID 504607;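 active means mean inhibition at 8 µM reaching about 37%, which flags the compound as non-specific, limit read from the data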;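 further: p53-null SaOS-2 cells with luciferase driven by a doxycycline-inducible promoter; compound on cells about two nights before reading with doxycycline added after day one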
# Starred values were filed as active, the others as inactive; x = no result given.
SMILES,Shn3 3UTR inh,Mdm2-MdmX inh,697 NFkB inh,Gli-Sufu block,Jurkat NFkB inh,Mdm2 MdmX conf,others
CCCCn1c(N)c(N(CC(C)C)C(=O)c2ccc(-c3ccc(Cl)cc3)o2)c(=O)[nH]c1=O,21,-21,-8,3,2,x,
Cn1nc(-c2ccc(OCC(=O)Nc3cccnc3)cc2)c2ccccc2c1=O,34,64*,23,3,12,6,
CCC(=O)N1CCc2cc(S(=O)(=O)N3CCN(c4ccccc4)CC3)ccc21,-5,55*,-24,4,28,-18,
COc1ccc2c(c1)C(C)=CC(C)(C)N2S(=O)(=O)c1ccc(NC(C)=O)cc1,1,63*,-54,47,45,54*,FLuc counter=89*
COc1ccc(-c2ccc(=O)n(CC(=O)Nc3nnc(C(C)C)s3)n2)cc1OC,-9,5,10,4,0,x,
Cc1ccc(C2/C=C\CC(NC(=O)OCC3c4ccccc4-c4ccccc43)CC(=O)N2Cc2ccccc2)cc1 (centres undefined),28,19,6,-12,x,x,
CCN(CC)S(=O)(=O)c1cc(NC(=O)C(C)OC(=O)c2[nH]c(C)c(C(C)=O)c2C)ccc1C (centres undefined),67,51*,-12,36,28,41*,FLuc counter=43*
COc1ccccc1N1CCN(S(=O)(=O)CCNC(=O)C23CC4CC(CC(C4)C2)C3)CC1,13,33,1,16,-1,x,
CCOC(=O)c1cc(-c2cccc([N+](=O)[O-])c2)n[nH]1,-29,-4,-3,3,-2,x,
CC1=C(C(=O)N(C)C)CC(CC(=O)NCc2cccc3ccccc23)C(=O)N1Cc1ccccc1 (centres undefined),-5,x,x,x,x,x,
COc1ccccc1C(=O)COC(=O)C1CCN(S(=O)(=O)c2ccccc2)CC1,-22,x,x,x,x,x,
Cc1cnn(-c2cc(N/N=C/c3ccccc3Cl)ncn2)c1,-3,63*,19,-22,10,-2,
O=S(=O)(Nc1nc2ccccc2nc1Nc1cccc(S(=O)(=O)N2CCCCC2)c1)c1ccccc1,25,82*,-32,45,-2,79*,FLuc counter=43*
Cc1ccc(Nc2ccc([N+](=O)[O-])ccc2=O)cc1,2,8,14,4,-1,x,
Cn1nc2c3cc(F)ccc3n(Cc3ccc(F)cc3)cc-2c1=O,-9,10,3,-14,-10,x,
COc1ccc2c(c1)C1(Nc3ccccc3-c3nc4ccccc4n31)C(=O)N2 (centres undefined),12,36,-6,4,4,x,

# Screening data (PubChem BioAssay)
